Our source for the growth values is PubChem BioAssay (NCI).

The panel holds about 83,000 compounds, 20% with a hit somewhere; the sample as a whole holds those more often.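 Interpretation: 100, growth as untreated; towards 0, rising growth inhibition; 0, no net growth; 0 to -100, cell death. Compounds scoring below 10 were considered active.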 Values without a mark were called inactive. Activity calls are given as the source filed them.

The first assay concerns EKVX NSCLC. The assay can be described thus: NCI-60 one-dose screen, 48 h (100 = growth as untreated, 0 = no growth, -100 = all killed). To be noted: 10 µM unless noted.
Regarding `Cc1c(Cl)cccc1C(=O)Nc1nc2c(s1)CN(C(=O)c1ccc(C(F)(F)F)cc1)CC2`, the growth is 49.5%.
The same measure, in the same setting: with `CCCCCN(CCCCC)CC(O)c1cc(C)c2ccc3cc(C(C)C)ccc3c2c1` (stereo not drawn) the figure was 63.2%; with `CCC1S/C(=N\N=C(\C)c2cc3cc(Cl)ccc3o2)N(c2ccccc2)C1=O` (stereo not drawn), 102%; with `CN1C(=O)/C(=C/c2ccc(C(=O)Nc3ncc(Cc4cccc(Cl)c4)s3)cc2)SC1=S`, 55.9%.
For the molecule `O=C(NCc1cccc(CNC(=O)Nc2nc3ccccc3[nH]2)c1)Nc1nc2ccccc2[nH]1`, the growth was 11%.
As for `COc1ccc(Cn2cc3c(c2-c2ccccc2)CCc2cnoc2-3)cc1`, the growth is 44.1%.
The same measure, in the same setting: with `Cc1ccc(CNc2c3ccccc3nc3ccccc23)cc1` the figure was 37.9%; with `FC(F)(F)c1ccc(Cn2cc(CSc3nc4ccccc4s3)nn2)cc1`, 99.5%; with `COc1cc(OC)c2sc(-c3ccc(-n4cncc4-c4cc(OC)c(OC)c(OC)c4)cc3)nc2c1`, 58.7%.
Same read-out and setting: to `C#CCn1cnc2cnc(Nc3cccc(NC(=O)C=C)c3)nc21` belongs 89.2% [6.25 µM].
For `CC(=O)/C(=C/c1ccc([N+](=O)[O-])cc1)C(=O)c1ccccc1`, the growth was 101%.
On the same count and under the same terms, with `CCOC(=O)/C=C1\S/C(=N\Nc2cc(=O)[nH]c3ccccc23)N(c2ccccc2)C1=O` the figure was 104%; with `Cc1ccc(/C=C/C(=O)c2ccc(-n3cc(CN4CCN(c5cc6c(cc5F)c(=O)c(C(=O)O)cn6C5CC5)CC4)nn3)cc2)cc1`, 96%.

For another assay, the system named is SN12C renal. The assay is described as above. As to conditions: 10 µM unless noted.
Regarding `CC(=O)OC[C@]12CC[C@@H]([C@@H](C)c3nnc(-c4ccncc4)o3)[C@@H]1[C@H]1CC[C@@H]3[C@@]4(C)CC[C@H](OC(C)=O)C(C)(C)[C@@H]4CC[C@@]3(C)[C@]1(C)CC2`, the growth is 87.1%.
On the same count and under the same terms, to `CCN(CC)c1ccc(/C=N/NC(=O)Cc2ccc(Nc3ccnc(C(F)(F)F)c3)cc2)c(O)c1` belongs 40.3%; to `Cc1cc2c(cc1C)N(C(=O)CCl)CC(=O)N2`, 39.2%.
On the same count and under the same terms, with `C#CC#CC#CC#CC#CC#CC#CC#CC[C@@H]1OC[C@@H](COC(=O)O[C@@H](C(=O)O[C@H]2C[C@@]3(O)[C@@H](OC(=O)c4ccccc4)[C@@H]4[C@]5(OC(C)=O)CO[C@@H]5C[C@H](O)[C@@]4(C)C(=O)[C@H](OC(C)=O)C(=C2C)C3(C)C)[C@@H](NC(=O)c2ccccc2)c2ccccc2)O1` the figure was 21.4%.
On the same count and under the same terms, with `CCN1C(=O)N(CC)C2C1NN=c1s/c(=C\c3cnc(C)n3C)c(=O)n12` (stereo not drawn) the figure was 33.4%.
In the case of `C/C=C(\C)C(=O)N[C@H]1C(O)C[C@]2(C)C3CC[C@@]4(C)C(CC[C@@H]4C(C)N(C)C)C3CCC2C1O` (stereo partly drawn), the growth was 68.1%.
For the molecule `C#Cc1cccc(Nc2nc(C)nc3cc(NC(=O)CCl)ccc23)c1`, the growth is -67.8% (active).
As to `CSc1nn2c(-c3ccc4ccccc4c3)ccnc2c1C#N`, the growth is 23.4%.
On the same count and under the same terms, with `CCN(CC)CCCOc1ccc2ncnc(Nc3ccc(Oc4cccc(C(F)(F)F)c4)c(Cl)c3)c2c1` the figure was 47.1%.
In the case of `O=C1/C(=C\c2ccccn2)c2ccccc2N1c1c(Cl)cccc1Cl`, the growth was 18.1%.
Regarding `CCOC(=O)c1c(C)c2c(n1Cc1ccccc1)CSCC2=O`, the growth is 13.7% [100 µM].
The same measure, in the same setting: with `O=C(CN1CCN(c2cc3c(cc2F)c(=O)c(C(=O)O)cn3C2CC2)CC1)N/N=C/c1ccco1` the figure was 108%; with `Clc1ccc(-c2cc(-c3ccccc3)nc(NCCNc3ccnc4cc(Cl)ccc34)n2)cc1`, -48% (active); with `N#C/C(=C\C=C\c1ccc(-c2cc(Cl)ccc2Cl)o1)c1nc2ccccc2s1`, 92%.
Still for that read-out and setting: with `COc1cc(OC)c(C(=O)C(CN(C)C)CN(C)C)cc1OC` the figure was 107%; with `CCn1cc(CNc2ccc(C(=O)Nc3cc4cc(OC)c(OC)cc4c(C)n3)cc2)cn1`, 79.3%.
As to `N#Cc1c(-c2ccccc2)nc(SCc2nnc(-c3ccc(Cl)cc3)o2)[nH]c1=O`, the growth was 97.6%.
In the case of `O=P(O)(O)OCC1OC(n2cnc3c(NCc4ccco4)ncnc32)C(O)C1O` (stereo not drawn), the growth was 12.1%.
On to `CCN(CC)CCCN1C(=O)c2c(c(C)c3c(oc4ccc(O)cc43)c2C)C1=O`, for which the growth was 63.4%.
In the case of `O=[N+]([O-])c1ccc(-c2cn3nc(-c4c[nH]c5ccccc45)sc3n2)cc1`, the growth was 91.9%.
With `Cc1nc2ccccc2c(/C=C/c2ccccc2)c1C(=O)/C=C/c1ccccc1`, the growth is 23.4%.
Consider `O=C1Nc2c(C(=O)O)cccc2/C1=N/c1n[nH]c(=S)s1`, for which the growth is 93.4%.
Consider `CC(=O)Oc1ccc(OC(C)=O)c2ccccc12`, for which the growth is 85.8%.
The same measure, in the same setting: with `COC(=O)/C=C1/SC(=Nc2ccc([N+](=O)[O-])cc2)N(CCc2c[nH]c3ccc(O)cc23)C1=O` the figure was 45.8%; with `[2H]C([2H])([2H])Oc1ccc(F)cc1/C=C/C(=O)/C=C(/C=C/c1cc(F)ccc1OC([2H])([2H])[2H])OB(F)F`, 67.4%.
Consider `Nc1c(C(=O)Nc2cccc(Cl)c2)sc2nc3c(cc12)CCCC3`, for which the growth is 97.6%.
Take `NS(=O)(=O)c1ccc(C(=O)NN2C(=O)c3c(Br)c(Br)c(Br)c(Br)c3C2=O)cc1`: the growth is 97.6%.
Consider `Cc1c(Cl)cccc1C(=O)Nc1nc2c(s1)CN(C(=O)c1ccc(C(F)(F)F)cc1)CC2`, for which the growth is 30%.
In the case of `CCCCCN(CCCCC)CC(O)c1cc(C)c2ccc3cc(C(C)C)ccc3c2c1` (stereo not drawn), the growth was -52.9% (active).
Still for that read-out and setting: with `CCC1S/C(=N\N=C(\C)c2cc3cc(Cl)ccc3o2)N(c2ccccc2)C1=O` (stereo not drawn) the figure was 118%; with `CN1C(=O)/C(=C/c2ccc(C(=O)Nc3ncc(Cc4cccc(Cl)c4)s3)cc2)SC1=S`, 84.2%; with `O=C(NCc1cccc(CNC(=O)Nc2nc3ccccc3[nH]2)c1)Nc1nc2ccccc2[nH]1`, -52.2% (active).
Still for that read-out and setting: to `COc1ccc(Cn2cc3c(c2-c2ccccc2)CCc2cnoc2-3)cc1` belongs 37.3%; to `Cc1ccc(CNc2c3ccccc3nc3ccccc23)cc1`, 24.9%.
With `FC(F)(F)c1ccc(Cn2cc(CSc3nc4ccccc4s3)nn2)cc1`, the growth is 99.9%.
The same measure, in the same setting: to `COc1cc(OC)c2sc(-c3ccc(-n4cncc4-c4cc(OC)c(OC)c(OC)c4)cc3)nc2c1` belongs 68.7%; to `C#CCn1cnc2cnc(Nc3cccc(NC(=O)C=C)c3)nc21`, 90.5% [6.25 µM].
`CC(=O)/C(=C/c1ccc([N+](=O)[O-])cc1)C(=O)c1ccccc1`: the growth is 91.6%.
For the molecule `CCOC(=O)/C=C1\S/C(=N\Nc2cc(=O)[nH]c3ccccc23)N(c2ccccc2)C1=O`, the growth is 98.9%.
With `Cc1ccc(/C=C/C(=O)c2ccc(-n3cc(CN4CCN(c5cc6c(cc5F)c(=O)c(C(=O)O)cn6C5CC5)CC4)nn3)cc2)cc1`, the growth was 67.7%.
